An excerpt weighted towards active compounds, which were near 7.4% of everything screened.
SMN2 splice up – increases expression of the SMN2 splice variant; AID 1458; HEK293 SMN2-luciferase splicing reporter, luminescence, 30-36 h; Potency, µM (titrated, usually from 46.1 µM), without a hit: at the top dose activity change, positive = activation, usual class: activators; hit rate 2.8% among 210,000; note: % of control where 0% means no effect; nearly all actives have a fitted effect of over 55% in size
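qHTS luciferase splicing reporter: luminescence rises when SMN2 exon 7 is included in transfected HEK293 cells. Compound exposure lasted 30-36 h at 37C, with 4.5 mM final sodium butyrate as control, followed by a ONE-Glo read.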
KinaseGlo FLuc – counter-screen: inhibitors of Kinase-Glo firefly luciferase; Q27757; Potency, µM (highest dose often 38.3 µM), for inactives: at the top dose activity change, negative = inhibition, most hits filed as inhibitors; Kinase-Glo luciferase, ATP luminescence, 8 min; hit rate 0.28% among 200,000; note: % is set by controls: 0 for no effect and ±100 for the full control effect; nearly all actives have a fitted effect of over 60% in size
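Compound is pinned into ATP-containing buffer (10 uM ATP, imidazole pH 7.2, 7 mM MgCl2). Kinase-Glo luciferase reagent is then added. Light output is recorded following an 8-min room-temperature incubation.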
FLuc modulator – inhibits or activates purified firefly luciferase, miR-21 counter-screen; AID 588342; purified FLuc, Km substrates, luminescence inhibition; Potency, µM (highest dose often 57.5 µM), without a hit: at the highest dose activity change, negative = inhibition, most hits filed as inhibitors; hit rate 6.9% among 360,000;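 note: plate controls were vehicle for no effect and reference inhibitor for full effect; nearly all actives have a fitted effect of over 55% in size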
Target sequence (P08659 whole entry, looked up): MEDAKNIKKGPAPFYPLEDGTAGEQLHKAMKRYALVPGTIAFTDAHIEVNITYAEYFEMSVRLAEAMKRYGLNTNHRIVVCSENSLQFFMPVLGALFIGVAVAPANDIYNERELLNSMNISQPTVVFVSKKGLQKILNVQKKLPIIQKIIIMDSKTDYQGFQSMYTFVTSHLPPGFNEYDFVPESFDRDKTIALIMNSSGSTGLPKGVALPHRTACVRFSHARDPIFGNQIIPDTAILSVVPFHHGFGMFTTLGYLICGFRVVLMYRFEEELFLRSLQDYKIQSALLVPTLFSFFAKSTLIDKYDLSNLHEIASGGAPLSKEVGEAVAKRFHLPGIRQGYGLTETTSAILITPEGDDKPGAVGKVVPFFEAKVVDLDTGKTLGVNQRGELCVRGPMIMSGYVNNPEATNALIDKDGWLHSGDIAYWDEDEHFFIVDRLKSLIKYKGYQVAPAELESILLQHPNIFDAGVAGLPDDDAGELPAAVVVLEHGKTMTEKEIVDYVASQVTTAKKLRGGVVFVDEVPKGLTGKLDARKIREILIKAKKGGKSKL
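Purified P. pyralis luciferase, 10 nM final, with Km-level 10 uM D-luciferin and 10 uM ATP in 50 mM Tris acetate pH 7.5, 10 mM Mg acetate, 0.01% Tween-20, 0.05% BSA; 6-point qHTS titration about 60 µM downward; luminescence read.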
NPC1 promoter act – activators of NPC1 promoter | Potency, µM (series often up to 9.22 µM), for the others: at the top dose activation, most hits filed as activators | hit rate 2.4% among 320,000 | Huh7 NPC1 promoter luciferase reporter, 24 h; note: % of control where 0% means no effect; nearly all actives have a fitted effect of over 60% in size
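Luciferase expression driven by the NPC1 promoter was measured in stably transfected Huh7 cells after a 24 h compound incubation, using a luciferase reagent and a luminescence read.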
Rab9 prom act – Rab9 promoter activation. Potency, µM (top dose mostly 9.22 µM), inactives show top-dose activation, negative = inhibition, actives largely listed as activators. AID 485297. Huh7 Rab9 promoter-luciferase reporter, luminescence, 24 h. hit rate 2.8% among 320,000; note: % of control where 0% means no effect; nearly all actives have a fitted effect of over 60% in size
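Rab9 promoter-driven luciferase in stably transfected Huh7 cells; 1500 cells/well rested 2 h, exposed to compound in DMSO for 24 h at 37 °C, 5% CO2. Luminescence read 10 min after adding luciferase reagent at ambient temperature.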
ELG1 genotoxic – inducers of genotoxicity in HEK293T ELG1-luciferase cells | Potency, µM (titrated, usually from 46 µM), inactives show at the highest dose activity change, positive = activation, usual class: activators | hit rate 1.3% among 330,000 | HEK293T ELG1-luciferase reporter, luminescence, 16 h | AID 504466; note: % of control where 0% means no effect; nearly all actives have a fitted effect of over 60% in size
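Cells (2,000/well) expressing the ELG1-luciferase fusion are dosed by pin tool and kept 16 hr at 37 °C, 5% CO2. Signal comes from ONE-Glo luciferase reagent after 30 min at room temperature.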
Starred values were filed as active, the others as inactive; [ ] = dose if it differs, or a comment. Calls come from the whole dose curve; as a rule, active = well fitted curve in the direction sought with a large enough effect; inconclusive = small, poorly fitted or top-dose-only effect, or another doubt; inactive = no such curve, though single readings can be large; an effect the other way counts as inactive or inconclusive. Potency is the fitted concentration of half-maximal effect.

Results for CCc1nn(-c2ccccc2)c2c1-c1cc(OC)c(OC)cc1C1(N2)C(=O)Nc2ccccc21 (centres undefined) ?
SMN2 splice up: 12%; KinaseGlo FLuc: 0%; FLuc modulator: 0%; NPC1 promoter act: 0%; Rab9 prom act: 4%; ELG1 genotoxic: -1%

Results for COc1ccc(N=N/C(=C\O)C(=O)c2ccco2)cc1 ?
SMN2 splice up: 3%; KinaseGlo FLuc: -8%; FLuc modulator: 24µM*; NPC1 promoter act: 21%; Rab9 prom act: 7%; ELG1 genotoxic: -4%

What do the screens show for `COc1ccccc1C(=O)COC(=O)CNS(=O)(=O)c1ccc(C)c(C)c1`?
FLuc modulator: 0%; NPC1 promoter act: -2%; Rab9 prom act: -4%; ELG1 genotoxic: -6%

Results for CC(=O)Nc1ccc2oc(-c3cc(F)c(F)cc3Cl)nc2c1 ?
SMN2 splice up: 8.9µM*; KinaseGlo FLuc: -6%; FLuc modulator: 1.9µM*; NPC1 promoter act: 0.32µM*; Rab9 prom act: 0.4µM*; ELG1 genotoxic: 1.8µM*

What do the screens show for `Cc1ccc(C(=O)OCC(=O)N(C)C2CCS(=O)(=O)C2)cc1[N+](=O)[O-]` (centres undefined)?
SMN2 splice up: 2%; KinaseGlo FLuc: -3%; FLuc modulator: -2%; NPC1 promoter act: 5%; Rab9 prom act: 9%; ELG1 genotoxic: 2%

What do the screens show for `COc1cccc(C(CNC(=O)C(c2ccccc2)c2ccccc2)N(C)C)c1` (centres undefined)?
FLuc modulator: -1%; NPC1 promoter act: -4%; Rab9 prom act: 1%; ELG1 genotoxic: 0%

How did CSc1ccc(CC(=O)N2CCC(n3nccc3NC(=O)C3CC3)CC2)cc1 do in these assays?
FLuc modulator: inconclusive; NPC1 promoter act: 3.2µM*; Rab9 prom act: inconclusive; ELG1 genotoxic: inconclusive

Results for Oc1ccc(Cl)cc1CNCc1cccc2ccccc12 ?
FLuc modulator: -12%; NPC1 promoter act: 0%; Rab9 prom act: 1%; ELG1 genotoxic: 7%

How did COc1ccc(-c2cc3cc4c(cc3cn2)OCO4)cc1 do in these assays?
ELG1 genotoxic: 0.73µM*

How did COc1ccc2c(c1)CCc1c(C(=O)Nc3ccc(OC)c(OC)c3)noc1-2 do in these assays?
SMN2 splice up: -14%; KinaseGlo FLuc: -8%; FLuc modulator: 2.4µM*; NPC1 promoter act: 11%; Rab9 prom act: 16%; ELG1 genotoxic: 2%

Results for Cc1cccc(C(=O)OCC(=O)c2ccc3c(c2)OCO3)c1O ?
FLuc modulator: 0.38µM*; NPC1 promoter act: 0.45µM*; Rab9 prom act: 1.4µM*; ELG1 genotoxic: 2.6µM*

How did O=C(O)C[C@H](Cc1ccccc1Cl)C(=O)O do in these assays?
SMN2 splice up: -12%[9.22 µM]; KinaseGlo FLuc: -1%[7.66 µM]

Results for O=C(N/N=C/c1cccc(O)c1)c1cc(-c2ccccc2)nc2ccccc12 ?
FLuc modulator: 11µM*; NPC1 promoter act: 0%; Rab9 prom act: 0%; ELG1 genotoxic: -4%

How did COc1ccc(/C=C2/N=C3CCCCCN3C2=O)cc1 do in these assays?
SMN2 splice up: 0%; KinaseGlo FLuc: -1%; FLuc modulator: 17µM*; NPC1 promoter act: -1%; Rab9 prom act: -3%; ELG1 genotoxic: inconclusive

Results for CCN(CC)CCCNc1ccc(-c2nnc(-c3ccc(OCC(C)C)cc3)o2)cn1 ?
FLuc modulator: -15%; NPC1 promoter act: -2%; Rab9 prom act: 0%; ELG1 genotoxic: -8%

Results for COc1ccccc1C(=O)Nc1ccc2c(c1)n(C)c(=O)n2C ?
FLuc modulator: inconclusive; NPC1 promoter act: -5%; Rab9 prom act: -3%; ELG1 genotoxic: inconclusive

Results for O=C(/C=C/c1ccc(S(=O)(=O)NCc2ccco2)cc1)NCc1ccccc1Cl ?
FLuc modulator: -1%; NPC1 promoter act: -5%; Rab9 prom act: 8%; ELG1 genotoxic: 2%

Results for Cc1cc2ccccc2n1CCNC(=O)c1cccs1 ?
SMN2 splice up: -29%; KinaseGlo FLuc: -3%; FLuc modulator: 21µM*; NPC1 promoter act: inconclusive; Rab9 prom act: inconclusive; ELG1 genotoxic: inconclusive

How did CCOC(=O)c1ccc(NC(=O)CC2C(=O)N(c3cccc(C)c3)C(=O)N2CCOC)cc1 (centres undefined) do in these assays?
SMN2 splice up: 11%; FLuc modulator: -3%

How did Oc1ccc(/C=N/N2CCN(c3ccccn3)CC2)cc1 do in these assays?
FLuc modulator: inconclusive; NPC1 promoter act: 1%; Rab9 prom act: -1%; ELG1 genotoxic: 14%

How did COc1ccccc1NC(=O)Cn1c(=O)c(CNc2ccccc2)cc2cc(OC)c(OC)cc21 do in these assays?
FLuc modulator: -7%

How did N#Cc1c(C(F)(F)F)cc(=O)n2c1[nH]c1ccccc12 do in these assays?
FLuc modulator: 27µM*; NPC1 promoter act: 0%; Rab9 prom act: 2%; ELG1 genotoxic: -6%

What do the screens show for `CCCOc1cccc(-c2nc3ccccc3c(=O)o2)c1`?
KinaseGlo FLuc: -1%; FLuc modulator: 8.5µM*; NPC1 promoter act: 8%; Rab9 prom act: 26%; ELG1 genotoxic: inconclusive

How did COc1ccc(C(=O)Oc2ccc3c(c2)OCO3)cc1OC do in these assays?
SMN2 splice up: 4%; KinaseGlo FLuc: -3%; FLuc modulator: 24µM*; NPC1 promoter act: 3%; Rab9 prom act: 3%; ELG1 genotoxic: 11%

Results for CCOc1ccc(NC(=O)CN(C)C(=O)c2cc(-c3ccc(OC)cc3)nc3ccccc23)cc1OCC ?
FLuc modulator: 13µM*; NPC1 promoter act: -1%; Rab9 prom act: 2%; ELG1 genotoxic: -27%

What do the screens show for `c1ccc2c(c1)Cn1nnnc1-2`?
SMN2 splice up: -7%; KinaseGlo FLuc: -3%; FLuc modulator: 5%; NPC1 promoter act: 17%; Rab9 prom act: 13%; ELG1 genotoxic: -6%

How did COc1ccc(-c2nnc(SCC(=O)Nc3cccc(Cl)c3C)nc2-c2ccc(OC)cc2)cc1 do in these assays?
FLuc modulator: -1%

What do the screens show for `COc1ccc(/C=N\n2nnc3ccccc32)cc1`?
SMN2 splice up: 0.79µM*; KinaseGlo FLuc: -28%; FLuc modulator: 0.19µM*; NPC1 promoter act: 0.32µM*; Rab9 prom act: 0.22µM*; ELG1 genotoxic: inconclusive
